The source made the active and inactive calls. How the source made its calls: active means hit-call score of the fitted dose curve at least 0.9, where 1 is the maximum; inactive means score below 0.9.
What was measured:
[1] = ATG_CRE_CIS: Attagene CIS-FACTORIAL HepG2 Assay for human cAMP Responsive Element (CRE) binding protein 3 (AID 2282926); conditions: HepG2 CRE cis-reporter, Attagene multiplexed mRNA; actives raise or lower the signal
In short: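 Liver-derived HepG2, transfected with a CRE-containing reporter panel, exposed 24 h; transcript levels sized and quantified by capillary electrophoresis of labelled amplicons; signal changes either way referenced to vehicle.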

[2] = biological target: CCAAT/enhancer-binding protein beta (Homo sapiens) (UniProt P17676); test: ATG_C_EBP_CIS: Attagene CIS-FACTORIAL HepG2 Assay for human CCAAT/Enhancer Binding Protein (C/EBP) beta (AID 2282927); conditions: HepG2 Attagene cis-factorial transcription factor reporter; actives raise or lower the signal
In short: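 HepG2 transiently transfected with multiplexed reporter units under cis-regulatory promoters reporting endogenous C/EBPb activity. After 24 h exposure, reporter mRNA assayed by RT-PCR, fluorescent labelling, HpaI digestion and capillary electrophoresis; bidirectional fitting versus DMSO.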

[3] = ATG_CMV_CIS: Attagene CIS-FACTORIAL HepG2 Assay for human CMV (Internal Marker) (AID 2282928); conditions: HepG2 CMV promoter reporter, transcription factor profiling; actives raise or lower the signal;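 further: endpoint acts as a background internal control marker rather than a target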
In short: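 24 h chemical treatment, HepG2 with transient multi-reporter transfection; RNA → oligo(dT) RT → PCR → 6-FAM extension → HpaI digest → CE fluorescence. Bidirectional fit, DMSO negative control.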

[4] = biological target: Aryl hydrocarbon receptor (Homo sapiens) (UniProt P35869); test: ATG_Ahr_CIS: Attagene CIS-FACTORIAL HepG2 Assay for human Aryl Hydrocarbon Receptor (Ahr) (AID 2282930); conditions: HepG2 AhR cis-factorial reporter transcription; actives raise or lower the signal
In short: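 HepG2 cells transiently transfected with cis-element-driven multiplexed reporter units; endogenous AhR activity read as reporter mRNA 24 h after dosing, via RT-PCR, 6-FAM labelling, HpaI digestion and capillary electrophoresis. Bidirectional fit relative to DMSO.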

[5] = ATG_AP_1_CIS: Attagene CIS-FACTORIAL HepG2 Assay for human Activator Protein 1 (AP-1) (AID 2282931); conditions: HepG2 Attagene cis-factorial AP-1 reporter mRNA; actives raise or lower the signal
In short: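 HepG2 cells transiently transfected with cis-element-driven reporter transcription units, dosed for 24 hours. Reporter mRNA measured by RT-PCR, 6-FAM labelling, HpaI digestion and capillary electrophoresis. Bidirectional fitting against DMSO baseline.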

[6] = ATG_AP_2_CIS: Attagene CIS-FACTORIAL HepG2 Assay for human Activator Protein 2 (AP-2) (AID 2282932); conditions: HepG2 AP-2 cis-reporter, Attagene transcription factor profiling; actives raise or lower the signal
In short: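 Liver-derived HepG2 line, cis-reporter system measuring endogenous factors; 24 h dosing; reporter mRNA detected by fluorescent RT-PCR and capillary electrophoresis.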

[7] = ATG_BRE_CIS: Attagene CIS-FACTORIAL HepG2 Assay for human Bone Morphogenetic Protein (BMP) Response Element (BRE) (AID 2282933); conditions: HepG2 BMP response element reporter, Attagene transcription factor profiling; actives raise or lower the signal
In short: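 A HepG2 multiplex reporter system measured inducible reporter mRNA 24 h post-dosing. Detection: RT-PCR, 6-FAM primer extension, HpaI digestion, capillary electrophoresis. Activity fitted bidirectionally relative to DMSO.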

[8] = biological target: Transcription factor E2F1 (Homo sapiens) (UniProt Q01094); test: ATG_E2F_CIS: Attagene CIS-FACTORIAL HepG2 Assay for human E2F Transcription Factor 1 (AID 2282935); conditions: HepG2 Attagene cis-reporter, E2F reporter RNA transcripts; actives raise or lower the signal
In short: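 Liver-derived HepG2 cells expressing transfected promoter-driven reporter units received test chemical for 24 hours. Signal gains or losses were fitted bidirectionally against DMSO.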

[9] = ATG_E_Box_CIS: Attagene CIS-FACTORIAL HepG2 Assay for human Enhancer Box (E-box) (AID 2282936); conditions: HepG2 E-box cis-reporter transcription, actives raise or lower the signal
In short: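 In this cell-based setup, HepG2 cells bearing transfected promoter-driven reporter units were exposed to chemicals for 24 h; reporter transcripts were amplified, 6-FAM-labelled, cut with HpaI and sized by capillary electrophoresis.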

[10] = ATG_M_61_CIS: Attagene CIS-FACTORIAL HepG2 Assay for M61 Transcription Factor (Internal Marker) (AID 2282937); conditions: HepG2 Attagene CIS-FACTORIAL M61 internal marker reporter; actives raise or lower the signal
In short: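 HepG2 cells transiently transfected with multiplexed cis-promoter reporter units reporting endogenous transcription factor activity, measured 24 h after dosing. Reporter mRNA quantified by RT-PCR and capillary electrophoresis; bidirectional fit against DMSO baseline.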

[11] = ATG_EGR_CIS: Attagene CIS-FACTORIAL HepG2 Assay for human Early Growth Response 1 (EGR1) (AID 2282938); conditions: HepG2 Attagene CIS-FACTORIAL EGR reporter mRNA; actives raise or lower the signal
In short: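 HepG2 cells transiently transfected with cis-element-driven multiplexed reporter units, dosed for 24 h. EGR1-element reporter mRNA quantified by RT-PCR, 6-FAM labelling, HpaI digestion and capillary electrophoresis; bidirectional fit versus DMSO.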

[12] = ATG_M_19_CIS: Attagene CIS-FACTORIAL HepG2 Assay for M19 Transcription Factor (Internal Marker) (AID 2282939); conditions: HepG2 Attagene CIS-FACTORIAL M19 internal marker reporter; actives raise or lower the signal
In short: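 Chemical-treated HepG2 (24 h) with MRTU constructs; reporter transcripts detected by fluorescent RT-PCR fragment analysis on capillary electrophoresis. Internal background marker, DMSO as baseline.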

[13] = ATG_ERE_CIS: Attagene CIS-FACTORIAL HepG2 Assay for Estrogen Response Element (ERE) (AID 2282940); conditions: HepG2 ERE cis-reporter, Attagene RNA transcript; actives raise or lower the signal
In short: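 Human liver cells (HepG2) bearing transiently transfected, promoter-regulated reporter units were exposed 24 h. Reporter mRNA induction was detected by capillary electrophoresis of labelled RT-PCR products and fitted bidirectionally to DMSO.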

[14] = ATG_Ets_CIS: Attagene CIS-FACTORIAL HepG2 Assay for human Erythroblast Transformation Specific (ETS) (AID 2282941); conditions: HepG2 ETS cis-reporter transcription, actives raise or lower the signal
In short: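 Cis-regulated reporter mRNA induction in HepG2 (transient transfection), 24 h exposure, RT-PCR plus capillary electrophoresis detection; DMSO serves as negative control and baseline.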

[15] = biological target: Hepatocyte nuclear factor 3-beta (Homo sapiens) (UniProt Q9Y261); test: ATG_FoxA2_CIS: Attagene CIS-FACTORIAL HepG2 Assay for human Forkhead box A2 (FOXA2) (AID 2282942); conditions: HepG2 cis-reporter transcription factor activity, 24 h; actives raise or lower the signal
In short: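 HepG2 transiently transfected with a multiplexed cis-promoter reporter library read endogenous FOXA2 activity. After 24 h compound exposure, reporter mRNA was quantified by RT-PCR, HpaI digestion and capillary electrophoresis. Bidirectional fit against DMSO.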

[16] = ATG_FoxO_CIS: Attagene CIS-FACTORIAL HepG2 Assay for human Forkhead box O (FoxO) (AID 2282943); conditions: HepG2 Attagene cis-reporter, FoxO element, mRNA; actives raise or lower the signal
In short: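 HepG2 cells transiently transfected with cis-element-driven reporter units report endogenous FoxO activity. After 24 h chemical exposure, reporter mRNA quantified by RT-PCR, fluorescent labeling, HpaI digestion and capillary electrophoresis; bidirectional fit versus DMSO.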

[17] = ATG_GATA_CIS: Attagene CIS-FACTORIAL HepG2 Assay for human GATA Binding Protein (AID 2282944); conditions: HepG2 GATA cis-element reporter, Attagene multiplex mRNA; actives raise or lower the signal
In short: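 Transfected cis-reporter HepG2 cells were treated with chemicals for 24 hours. Total RNA was then converted to cDNA, amplified with reporter-specific primers and analysed by fluorescent capillary electrophoresis, using DMSO-treated wells as baseline.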

[18] = ATG_DR4_LXR_CIS: Attagene CIS-FACTORIAL HepG2 Assay for human Liver X Receptor (LXR), DR4 submotif (AID 2282929); conditions: HepG2 Attagene DR4 cis-reporter, mRNA transcription; actives raise or lower the signal
In short: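 HepG2 cells were transiently transfected with multiple cis-regulated reporter units and dosed for 24 hours. The DR4 reporter mRNA was quantified by RT-PCR, 6-FAM labelling and capillary electrophoresis. Bidirectional fits used DMSO as baseline.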

[19] = biological target: Retinoic acid receptor alpha (Homo sapiens) (UniProt P10276); test: ATG_DR5_RAR_CIS: Attagene CIS-FACTORIAL HepG2 Assay for human Retinoic Acid Receptor Alpha (RARE), DR5 submotif (AID 2282934); conditions: HepG2 Attagene cis-factorial RARE DR5 reporter, mRNA; actives raise or lower the signal
In short: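 HepG2 cells transiently transfected with multiplexed reporter units; DR5 cis-element drives reporter through endogenous transcription factors. After 24 h dosing, reporter mRNA quantified by RT-PCR, fluorescent labeling, HpaI digestion and capillary electrophoresis; bidirectional fitting versus DMSO.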

Measured: AC50

Chain of Aryl hydrocarbon receptor (Homo sapiens) (P35869 whole entry, looked up): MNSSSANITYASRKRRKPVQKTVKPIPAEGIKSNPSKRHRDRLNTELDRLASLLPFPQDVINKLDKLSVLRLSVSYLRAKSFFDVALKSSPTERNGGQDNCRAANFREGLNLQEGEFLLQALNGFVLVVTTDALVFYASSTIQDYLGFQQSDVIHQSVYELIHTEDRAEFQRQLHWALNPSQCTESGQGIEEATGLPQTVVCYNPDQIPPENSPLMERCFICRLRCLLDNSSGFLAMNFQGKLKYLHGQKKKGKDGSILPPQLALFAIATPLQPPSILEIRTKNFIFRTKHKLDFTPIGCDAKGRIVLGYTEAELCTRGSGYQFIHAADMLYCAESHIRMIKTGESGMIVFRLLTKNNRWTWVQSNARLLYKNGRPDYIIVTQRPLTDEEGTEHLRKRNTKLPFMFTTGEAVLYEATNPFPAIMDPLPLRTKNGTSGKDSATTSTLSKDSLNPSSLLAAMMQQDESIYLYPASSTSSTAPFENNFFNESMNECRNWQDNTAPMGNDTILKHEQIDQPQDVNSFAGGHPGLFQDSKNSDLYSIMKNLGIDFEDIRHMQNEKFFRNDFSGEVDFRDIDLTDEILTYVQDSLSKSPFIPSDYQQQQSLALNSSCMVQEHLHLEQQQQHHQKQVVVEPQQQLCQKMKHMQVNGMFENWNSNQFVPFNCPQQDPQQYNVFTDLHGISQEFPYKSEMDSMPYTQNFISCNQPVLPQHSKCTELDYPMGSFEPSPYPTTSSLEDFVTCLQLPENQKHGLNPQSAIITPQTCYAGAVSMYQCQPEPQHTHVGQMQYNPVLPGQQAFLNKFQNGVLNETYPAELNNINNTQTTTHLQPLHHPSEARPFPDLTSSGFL
Chain of Hepatocyte nuclear factor 3-beta (Homo sapiens) (Q9Y261 whole entry, looked up): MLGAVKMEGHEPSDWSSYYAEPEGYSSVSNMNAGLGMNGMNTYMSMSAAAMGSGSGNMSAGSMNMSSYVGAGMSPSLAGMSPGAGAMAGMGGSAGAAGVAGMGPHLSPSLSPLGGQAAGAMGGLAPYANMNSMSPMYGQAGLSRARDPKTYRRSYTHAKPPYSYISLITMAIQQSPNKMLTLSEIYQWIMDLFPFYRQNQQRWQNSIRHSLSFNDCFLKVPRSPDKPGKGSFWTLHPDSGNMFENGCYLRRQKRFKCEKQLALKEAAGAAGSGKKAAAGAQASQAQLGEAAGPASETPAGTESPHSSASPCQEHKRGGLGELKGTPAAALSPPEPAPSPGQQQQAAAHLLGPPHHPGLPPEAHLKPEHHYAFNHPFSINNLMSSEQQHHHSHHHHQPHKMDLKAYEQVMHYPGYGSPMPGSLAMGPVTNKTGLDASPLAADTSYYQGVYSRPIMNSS
Chain of Retinoic acid receptor alpha (Homo sapiens) (P10276 whole entry, looked up): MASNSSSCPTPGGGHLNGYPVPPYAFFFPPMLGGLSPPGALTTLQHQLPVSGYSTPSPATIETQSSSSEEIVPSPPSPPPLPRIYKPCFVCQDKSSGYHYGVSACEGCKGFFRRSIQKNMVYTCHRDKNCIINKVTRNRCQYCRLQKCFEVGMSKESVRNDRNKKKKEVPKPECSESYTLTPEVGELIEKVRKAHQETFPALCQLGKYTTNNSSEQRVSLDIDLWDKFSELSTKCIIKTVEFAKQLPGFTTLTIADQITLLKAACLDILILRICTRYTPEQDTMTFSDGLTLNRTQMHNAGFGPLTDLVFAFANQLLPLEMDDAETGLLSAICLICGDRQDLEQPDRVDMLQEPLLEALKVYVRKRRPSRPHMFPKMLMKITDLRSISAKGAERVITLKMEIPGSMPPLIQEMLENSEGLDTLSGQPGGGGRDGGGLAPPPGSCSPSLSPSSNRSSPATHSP
Chain of Transcription factor E2F1 (Homo sapiens) (Q01094 whole entry, looked up): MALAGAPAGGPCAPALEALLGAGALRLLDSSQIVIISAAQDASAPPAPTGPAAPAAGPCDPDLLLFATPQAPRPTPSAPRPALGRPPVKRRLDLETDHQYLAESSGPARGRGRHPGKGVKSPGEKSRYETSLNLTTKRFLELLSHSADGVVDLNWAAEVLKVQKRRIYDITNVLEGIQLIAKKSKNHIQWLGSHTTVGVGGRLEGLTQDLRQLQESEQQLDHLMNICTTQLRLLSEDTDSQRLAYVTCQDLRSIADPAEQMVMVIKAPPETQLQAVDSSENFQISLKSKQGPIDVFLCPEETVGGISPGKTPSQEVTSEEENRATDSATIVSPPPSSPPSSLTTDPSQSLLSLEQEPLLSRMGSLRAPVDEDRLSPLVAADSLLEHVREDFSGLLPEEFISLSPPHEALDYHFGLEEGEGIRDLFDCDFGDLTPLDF
Chain of CCAAT/enhancer-binding protein beta (Homo sapiens) (P17676 whole entry, looked up): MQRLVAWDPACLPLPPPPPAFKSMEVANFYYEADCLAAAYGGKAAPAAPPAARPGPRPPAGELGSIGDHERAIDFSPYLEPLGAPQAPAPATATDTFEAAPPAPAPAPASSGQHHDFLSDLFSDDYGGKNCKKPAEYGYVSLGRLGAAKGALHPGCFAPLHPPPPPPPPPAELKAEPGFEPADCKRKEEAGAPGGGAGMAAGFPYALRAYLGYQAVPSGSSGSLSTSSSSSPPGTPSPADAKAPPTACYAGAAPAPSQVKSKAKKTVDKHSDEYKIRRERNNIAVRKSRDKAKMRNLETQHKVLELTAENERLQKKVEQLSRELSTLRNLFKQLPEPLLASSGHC

[Cl][Dy]([Cl])[Cl]
inactive: [1] | [2] | [3] | [4] | [5] | [6] | [7] | [8] | [9] | [10] | [11] | [12] | [13] | [14] | [15] | [16] | [17]

Nc1ccc(N)c([N+](=O)[O-])c1
inactive: [2] | [18] | [6] | [7] | [19] | [8] | [9] | [10] | [11] | [12] | [15] | [16] | [17]
active: [3] 77.1 µM [middle of 5 runs] | [4] 3.14 µM [middle of 5 runs] | [13] 41.6 µM [middle of 5 runs]

Cc1ccccc1S
inactive: [2] | [3] | [4] | [6] | [7] | [8] | [9] | [10] | [11] | [12] | [15] | [17]
active: [1] 72.3 µM | [5] 36.6 µM | [13] 20.5 µM | [16] 134 µM

CC1(C)CC(=O)CC(C)(C)N1
inactive: [1] | [2] | [3] | [4] | [6] | [7] | [8] | [9] | [10] | [11] | [12] | [13] | [14] | [15] | [16]

Cc1ccc(C(C)(C)O)cc1
inactive: [1] | [2] | [3] | [4] | [5] | [6] | [8] | [9] | [10] | [11] | [12] | [13] | [14] | [15] | [16] | [17]

OCC=Cc1ccccc1
inactive: [1] | [2] | [3] | [5] | [6] | [7] | [8] | [9] | [10] | [11] | [12] | [14] | [15] | [16] | [17]
active: [4] 50.1 µM

CCNC(=S)NCC
inactive: [1] | [2] | [3] | [4] | [5] | [6] | [7] | [8] | [9] | [11] | [12] | [14] | [15] | [16]

CC(C)N(c1ccccc1)C(C)C
inactive: [1] | [2] | [3] | [4] | [5] | [6] | [7] | [8] | [9] | [10] | [11] | [12] | [13] | [15] | [16]

CCCOC(=O)CC
inactive: [1] | [2] | [3] | [4] | [5] | [6] | [7] | [8] | [9] | [10] | [11] | [12] | [13] | [14] | [15] | [16] | [17]

CCCCOCC(C)OCC(C)O (stereo not drawn)
inactive: [1] | [2] | [3] | [4] | [5] | [7] | [8] | [9] | [10] | [11] | [12] | [13] | [14] | [15] | [16] | [17]

CC(CCO)CC(C)(C)C (stereo not drawn)
inactive: [1] | [2] | [3] | [4] | [5] | [7] | [19] | [8] | [10] | [11] | [12] | [14] | [15] | [16] | [17]

CC(=O)N(C)C
inactive: [2] | [3] | [18] | [4] | [6] | [7] | [19] | [8] | [9] | [10] | [11] | [12] | [13] | [14] | [15] | [16] | [17]

[Na+]
inactive: [1] | [2] | [3] | [4] | [7] | [8] | [9] | [10] | [11] | [12] | [13] | [14] | [15] | [16] | [17]

CCOC(=O)CC(C)C
inactive: [1] | [2] | [3] | [4] | [6] | [7] | [8] | [9] | [11] | [12] | [13] | [14] | [15] | [16]

CC(C)(CO)CO
inactive: [1] | [2] | [3] | [4] | [5] | [6] | [7] | [8] | [9] | [11] | [12] | [15] | [16]

CCCCCCC(O)CCOC(C)=O (stereo not drawn)
inactive: [1] | [2] | [3] | [4] | [5] | [6] | [7] | [8] | [9] | [10] | [11] | [12] | [13] | [14] | [15] | [16] | [17]

CC(=O)CCc1ccc(O)cc1
inactive: [1] | [2] | [3] | [5] | [6] | [7] | [8] | [9] | [10] | [11] | [12] | [14] | [15] | [16] | [17]

CCCCOCCOCCOCCO
inactive: [1] | [2] | [3] | [4] | [5] | [6] | [19] | [8] | [9] | [10] | [11] | [12] | [13] | [14] | [15] | [16] | [17]

C=COCC1CCC(COC=C)CC1 (stereo not drawn)
inactive: [1] | [2] | [3] | [4] | [5] | [6] | [7] | [8] | [9] | [10] | [11] | [12] | [13] | [14] | [15] | [16] | [17]
